Assay results as given in PubChem BioAssay AID624417 (National Center for Advancing Translational Sciences (NCATS), 2012).
In all, about 410,000 compounds went through this assay and about 6,400 (1.6%) were called active. Inconclusive results (about 20%) are left out. The call rests on the fitted dose curve; in most records, active means well fitted inhibition curve with a large enough effect; inconclusive means small, poorly fitted or top-dose-only effect; inactive means no such curve, though single readings can be large or run the other way. Shown is part of a subset that was picked to be rich in actives. A call without a number means that no potency is given here.
Further: nearly all actives have a fitted effect of over 55% in size.
Potency means the concentration at half of the fitted maximal effect.

These molecules were tested against Glucagon-like peptide 1 receptor (Homo sapiens) (UniProt P43220) (assay: qHTS of GLP-1 Receptor Inverse Agonists (Inhibition Mode)). Conditions: HEK293 GLP-1R CRE-luciferase, luminescence, 24 h, GLP-1R form is constitutively active; series mostly up to 38.3 µM.
Chain of Glucagon-like peptide 1 receptor (Homo sapiens) (P43220 whole entry, looked up): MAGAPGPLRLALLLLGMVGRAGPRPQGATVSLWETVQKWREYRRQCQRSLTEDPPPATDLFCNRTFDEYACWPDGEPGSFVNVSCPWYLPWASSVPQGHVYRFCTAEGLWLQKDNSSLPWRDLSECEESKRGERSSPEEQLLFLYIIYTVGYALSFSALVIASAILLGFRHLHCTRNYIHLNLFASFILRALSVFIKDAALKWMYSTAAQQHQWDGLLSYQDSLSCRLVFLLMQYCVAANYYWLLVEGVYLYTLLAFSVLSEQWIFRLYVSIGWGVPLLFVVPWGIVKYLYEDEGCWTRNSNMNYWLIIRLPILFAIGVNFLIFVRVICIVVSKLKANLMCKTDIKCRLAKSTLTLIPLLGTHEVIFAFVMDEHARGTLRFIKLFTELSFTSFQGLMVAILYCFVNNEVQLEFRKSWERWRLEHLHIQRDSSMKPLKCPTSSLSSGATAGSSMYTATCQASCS
Summary of the method: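 Inverse agonism was detected as reduced cAMP-driven luciferase luminescence after 24 h compound treatment. The cells were HEK293 clones expressing constitutively active human GLP-1R with the reporter. Reporter-only and GPR119 cell lines served as counterscreen controls.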
With Cc1[nH]c2ccccc2c1C(=O)C(=O)NCc1nnnn1-c1cccc(F)c1 the Potency was “inactive”.
For CCOc1ccc(NS(=O)(=O)c2ccc(C(=O)NCC(c3ccccc3OC)N3CCCC3)cc2)cc1 (stereo not given), the Potency was 11.2 µM (active).
In the case of COc1ccc(NC(=O)C2Cc3c(-c4cccc(NC(C)=O)c4)ccnc3O2)cc1OC (stereo not given), the Potency is reported as “inactive”.
With COc1ccc(CNC(=O)CN2C(=O)c3ccccc3S2(=O)=O)cc1 the Potency was “inactive”.
For O=C(NCCCN1CCN(c2cccc(Cl)c2)CC1)c1nnc(Cc2ccc(F)cc2Cl)o1, the Potency was 12.6 µM (active).
For CC(=O)C[C@@H]1OC[C@H](CO)N1S(=O)(=O)c1ccc(C)cc1, the Potency was “inactive”.
For COc1ccccc1CNC(=O)Cn1cc2c(n1)CCCC2, the Potency was “inactive”.
In the case of CC(=O)c1cccc(-c2cnc3c(NC=O)cc(-c4ccc(N5CCN(C)CC5)cc4)cn23)c1, the Potency is reported as “inactive”.
With Cc1cccc(CN2CCN(C3CN(Cc4cn(Cc5cc(C)cc(C)c5)nn4)S(=O)(=O)C3)CC2)c1 (stereo not given) the Potency was “inactive”.
With COc1ccc(C(CNC(=O)c2ccc(S(=O)(=O)Nc3ccccc3F)cc2)N(C)C)cc1 (stereo not given) the Potency was “inactive”.
In the case of Cc1cccnc1NC(=O)c1cccc(S(=O)(=O)N2CCN(c3ccc(F)cc3)CC2)c1, the Potency is reported as “inactive”.
In the case of Nc1nc2cc(Cl)ccc2n1N, the Potency is reported as “inactive”.
For C[C@H]1CN([C@@H](C)CO)C(=O)CCCn2nncc2CO[C@@H]1CN(C)Cc1ccc(Oc2ccccc2)cc1, the Potency was “inactive”.
For Cc1ccccc1OCC(=O)Nc1ccc2c(c1)ncn2C, the Potency was “inactive”.
For O=C1NC(Cc2ccccc2)c2nc3ccc(Br)cc3c(=O)n2-c2cc3ccccc3cc21 (stereo not given), the Potency was “inactive”.
CN1CCN(C2Cc3ccc(Cl)cc3Sc3ccc(F)cc32)CC1 (stereo not given) was tested, and the Potency was 8.91 µM (active).
For O=[N+]([O-])c1ccc(N2CCN(CC(O)COc3ccccc3)CC2)cc1 (stereo not given), the Potency was “inactive”.
For COc1ccc(Cl)cc1NC(=O)CN(C)C(=O)c1cn(-c2ccccc2)nc1-c1cccs1, the Potency was “inactive”.
COc1ccc(C2(c3ccc(OC)cc3)NC(=O)N(CC(=O)Nc3cc(C)on3)C2=O)cc1 was tested, and the Potency was “inactive”.
With O=C(NCc1ccco1)c1cccc(-c2ccc3nncn3c2)c1 the Potency was “inactive”.
For CCCN(CCC)CCNC(=O)c1cc2c(C)nc3ccccc3c2o1, the Potency was “inactive”.
With O=C(C1=C[C@H](C2CC2)C[C@H](OCc2ccc(CO)cc2)O1)N1CCN(Cc2ccccc2)CC1 the Potency was “inactive”.
For Cc1nc(SCc2ccc(F)cc2)c([N+](=O)[O-])[nH]1, the Potency was “inactive”.
For CCOC(=O)C1(CCOC)CCN(Cc2ccc(C(=O)OC)cc2)CC1, the Potency was “inactive”.
For O=C(/C=C/[C@H]1O[C@@H](n2ccc(=O)[nH]c2=O)[C@H](O)[C@@H]1O)NCc1ccccn1, the Potency was “inactive”.
For Brc1ccc(Nc2c3c(nc4ncnn24)CCC3)cc1, the Potency was “inactive”.
For Cc1ccc(S(=O)(=O)N(C)C)cc1NC(=O)COC(=O)c1c(C)noc1C, the Potency was “inactive”.
CC(C)CCNC(=O)c1[nH]c(C(F)(F)F)nc1-c1ccccc1 was tested, and the Potency was “inactive”.
In the case of CN1/C(=c2/s/c(=C3/C(=O)N(c4ccccc4)NC3=Nc3ccccc3)n(C)c2=O)C(C)(C)c2ccccc21, the Potency is reported as 1.41 µM (active).
COc1ccc(NC(=O)C2=NNC(=O)CC2)cc1S(=O)(=O)N1CCCCC1 was tested, and the Potency was “inactive”.
For Cc1ccccc1Cn1c(C)c(C(=O)NCc2cccc(C(F)(F)F)c2)sc1=O, the Potency was “inactive”.
COc1cc(C(=O)NC2CCN(Cc3ccccc3)CC2)cc(Cl)c1OC(C)C was tested, and the Potency was 10 µM (active).
For COc1ccc(S(=O)(=O)N[C@@H]2C=C[C@@H](CC(=O)N3CCc4ccccc4C3)O[C@@H]2CO)cc1, the Potency was “inactive”.
In the case of Cc1ccc(S(=O)(=O)N[C@H](CO)C(C)C)cc1, the Potency is reported as “inactive”.
CC(C)(C)C(=O)c1c(N)[nH]c(C(=O)c2ccccc2)c1-c1ccc(F)cc1 was tested, and the Potency was “inactive”.
In the case of CCCS(=O)(=O)N1CCC(CCOc2ccccc2)(C(=O)OCC)CC1, the Potency is reported as “inactive”.
Cc1ccccc1NC(=S)N(CCCN1CCOCC1)Cc1cccs1 was tested, and the Potency was “inactive”.
N#C/C(=C(/O)Cc1cccc2ccccc12)c1nc2ccccc2s1 was tested, and the Potency was “inactive”.
With Cc1ccc(S(=O)(=O)c2c(COC(=O)c3cccc(Cl)c3)c(-c3ccccc3)nn2C)cc1 the Potency was “inactive”.
In the case of CCc1cccc(NC(=O)CSc2nccn2C)c1, the Potency is reported as “inactive”.
In the case of CCOc1ccc(NC(=O)CCS(=O)(=O)c2cccc3nsnc23)cc1, the Potency is reported as “inactive”.
In the case of O=C1[C@H]2[C@@H](c3ccc(C(F)(F)F)cc3)N[C@]3(CCCN(Cc4ccc(Cl)cc4)C3=O)[C@H]2C(=O)N1Cc1ccccc1, the Potency is reported as 4.47 µM (active).
In the case of COC(=O)C[C@@H]1C=C[C@@H](NC(=O)c2cccnc2)[C@@H](CO)O1, the Potency is reported as “inactive”.
With CCN(CC)S(=O)(=O)c1ccc(N2CCCC2)c(NS(=O)(=O)c2cccs2)c1 the Potency was “inactive”.
For CCOC(=O)C1(CCOc2ccccc2)CCN(C(=O)c2cncs2)CC1, the Potency was “inactive”.
With Cc1ccc(F)c(S(=O)(=O)NC(=O)C2(C)CCN2C(=O)c2ccco2)c1 (stereo not given) the Potency was “inactive”.
With COc1cccc(NC(=O)C2CCCN2C(=O)OCc2ccccc2)c1 (stereo not given) the Potency was “inactive”.
For CCOc1ccc(OCC)c(NC(=O)CN(C)S(=O)(=O)c2cccc3nsnc23)c1, the Potency was 6.31 µM (active).
C=CCC[C@H](Cc1ccc(F)cc1)C(=O)OC[C@@H](NC(=O)[C@@H](CC=C)CC(=O)N[C@H](CO)Cc1ccccc1)C(C)(C)C was tested, and the Potency was 7.94 µM (active).
With OCCNc1nc(Nc2ccc(Cl)c(Cl)c2)nc2ccccc12 the Potency was 3.98 µM (active).
In the case of Nc1nc(CSc2nnnn2-c2ccccc2)nc(Nc2ccccc2)n1, the Potency is reported as “inactive”.
c1cc(-c2ccc3[nH]ccc3c2)n2ccnc2c1 was tested, and the Potency was “inactive”.
In the case of CCc1nc2c(=O)[nH]cnc2o1, the Potency is reported as “inactive”.
With COc1cc2c(cc1O)C(SC)=NC(C)(C)C2 the Potency was 10 µM (active).
O=[N+]([O-])c1cc(Br)c(O)c(/C=N/Nc2nc3ccccc3s2)c1 was tested, and the Potency was 4.47 µM (active).
For CC(C)(C)OC(=O)N[C@H](C(=O)OC(C)(C)C)c1ccc(Br)cc1, the Potency was 10 µM (active).
With COc1ccccc1NC(=O)CSc1nnc(-c2ccoc2C)n1CCc1ccccc1 the Potency was 7.94 µM (active).
C[C@H]1CN([C@@H](C)CO)C(=O)CCCn2cc(nn2)CO[C@@H]1CN(C)S(=O)(=O)c1ccc(-c2ccccc2)cc1 was tested, and the Potency was “inactive”.
With O[C@H]1CN(Cc2cccs2)[C@@H](c2ccc(Cl)cc2)C[C@@H]1n1cc(C2CC2)nn1 the Potency was “inactive”.
COc1cc(CNc2ncnc3c2ncn3[C@H]2CN(Cc3cccs3)C[C@@H](CO)O2)cc(OC)c1OC was tested, and the Potency was “inactive”.
With CCCNC(=O)C1(C)CCCN(Cc2cccc(C(F)(F)F)c2)C1 (stereo not given) the Potency was “inactive”.
With Cc1cc2c(cc1C)N1C(=O)c3cc4ccccc4cc3NC(=O)C1C(=O)N2 (stereo not given) the Potency was “inactive”.
For COc1ccc2c(c1)CCCO[C@]21O[C@H](CCO)C[C@H](O)[C@H]1O, the Potency was “inactive”.
For CC1(C)CN(Cc2cccnc2)C(=O)[C@H]1CC(=O)Nc1ccc(Br)cc1, the Potency was “inactive”.
For CCOC(=O)C1(C)CCCN(C(=O)c2ccc(N(C)C)cc2)C1 (stereo not given), the Potency was “inactive”.
COc1ccc(C(=O)O)cc1S(=O)(=O)NC1CCN(Cc2ccccc2)CC1 was tested, and the Potency was “inactive”.
CCCCCN(C(=O)NC(=O)Nc1ccccc1OC)S(C)(=O)=O was tested, and the Potency was “inactive”.
With COC(=O)[C@]12CCCCC=C1N(Cc1ccco1)C(=O)[C@H](CC(=O)NCCCCc1ccccc1)C2 the Potency was “inactive”.
With Cc1nc(NC(=O)C2CCCCC2)sc1C the Potency was 8.91 µM (active).
With CCCOc1ccc(NC(=O)CC2C(=O)N(c3ccccc3)C(=O)N2Cc2ccco2)cc1 (stereo not given) the Potency was “inactive”.
For CC(=O)Nc1ccc(OCC(O)CN2CCN(c3ccccc3Cl)CC2)cc1 (stereo not given), the Potency was “inactive”.
CC1(C(=O)NS(=O)(=O)c2ccccc2Cl)CCN1C(=O)c1cccc(F)c1 (stereo not given) was tested, and the Potency was “inactive”.
Cc1c(NC(=O)CSc2cccc3cccnc23)c(=O)n(-c2ccccc2)n1C was tested, and the Potency was 5.62 µM (active).
COc1ccc(NC(=O)N(C)C[C@@H]2OCc3cn(nn3)CCCC(=O)N([C@H](C)CO)C[C@H]2C)c(OC)c1 was tested, and the Potency was “inactive”.
With CCC(C(=O)NC(C)(C)C)n1c(-c2ccccc2)nc2ccccc21 (stereo not given) the Potency was “inactive”.
With O=C(NCc1ccccc1Cl)c1csc([C@@H]2O[C@H](CO)[C@@H](O)[C@H]2O)n1 the Potency was “inactive”.
For N#Cc1cccc(NC(=O)c2cc(C3CCCCN3C(=O)CCc3ccccc3)on2)c1 (stereo not given), the Potency was “inactive”.
With Cc1ccc(-c2cn3cc([N+](=O)[O-])ccc3n2)cc1 the Potency was 4.47 µM (active).
For CC(C)N(C(=O)[C@H]1C[C@H](CC(=O)NCCC2=CCCCC2)C(=O)N2CCc3c([nH]c4cc(CCC(=O)N(C)C)ccc34)[C@]12C)C(C)C, the Potency was “inactive”.
With COc1ccccc1C(CNC(=O)c1cccc(NS(=O)(=O)c2ccc(Br)cc2)c1)N(C)C (stereo not given) the Potency was 10 µM (active).
For Cc1c(C(=O)Nc2ccccn2)oc2ccc(Br)cc12, the Potency was “inactive”.
In the case of COc1ccccc1C(=O)NC(=S)Nc1ccc(N2CCOCC2)cc1, the Potency is reported as “inactive”.
With O=S(=O)(CCc1nc2ccccc2o1)c1ccc(Cl)cc1 the Potency was “inactive”.
CCCCCCNC(=O)O[C@]12C[C@@H](C(=O)OC)[C@@H](C(=O)OC)C[C@@]1(O)CN(S(=O)(=O)c1ccc(C)cc1)C2 was tested, and the Potency was “inactive”.
With Oc1ccc(/C=N/Nc2ccc(C(F)(F)F)cn2)cc1O the Potency was “inactive”.
C=CC(COCc1ccccc1)N(Cc1ccccc1)S(=O)(=O)c1ccccc1Br (stereo not given) was tested, and the Potency was 10 µM (active).
NC(=O)c1ccc(NC(=O)COC(=O)C(Cc2ccccc2)NC(=O)c2ccccc2)cc1 (stereo not given) was tested, and the Potency was “inactive”.
In the case of O=C1[C@H]2[C@@H](c3ccc(F)cc3)N3C(=O)N(c4ccc(C(F)(F)F)cc4)C(=O)[C@@]3(Cc3ccccc3)[C@H]2C(=O)N1C1CCCCC1, the Potency is reported as 2.24 µM (active).
With Cc1ccc(Cl)cc1NC(=O)COC(=O)CC(C)(C)C the Potency was “inactive”.
For COc1cc2c(=O)n(C)c3ccccc3c2cc1OC, the Potency was “inactive”.
CC(=O)c1ccc(Nc2nc(C(N)c3ccccc3)cs2)cc1 (stereo not given) was tested, and the Potency was “inactive”.
For CC(C)CC1C(=O)N(Cc2cn(CC3CCCCC3)nn2)CCS(=O)(=O)N1Cc1ccc(-c2ccc(Cl)cc2)cc1 (stereo not given), the Potency was “inactive”.
O=C(OCCN1CCOCC1)C1(c2ccccc2)CCCCC1 was tested, and the Potency was “inactive”.
With O=c1c2cc(Br)ccc2nc(-c2cccc(Cl)c2)n1O the Potency was “inactive”.
In the case of COc1cc(OC)c(C(=O)N2CCCC2)cc1OC, the Potency is reported as “inactive”.
